SMILES strings stand for the structures. Calls of active or inactive are those of the source. A call without a number means that no potency is given here. Calls follow the shape of the dose curve; as a rule, active = well fitted curve in the direction sought with a large enough effect in the repeat runs; inconclusive = weak or mixed curves; inactive = flat fitted curve, though single readings scatter.

The values below come from PubChem BioAssay (Tox21).

The nature of this assay: qHTS assay to test for compound auto fluorescence at 460 nm (blue) in HEK293 cell free culture (AID 720681). Conditions: cell-free medium, autofluorescence 405/460 nm (blue); series mostly up to 46 µM. In a few lines:
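Blue fluorescence (Ex 405/Em 460 nm, triamterene-equivalent) was read immediately after pin transfer of compound or DMSO into medium (DMEM, 10% FBS) without cells.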
On the technique in general: In qHTS, concentration-response curves come from the screen itself.
As for `CCCC(=O)O[C@]1(C(=O)COC(C)=O)CC[C@H]2[C@@H]3C[C@H](F)C4=CC(=O)C=C[C@]4(C)[C@@]3(F)[C@@H](O)C[C@@]21C`, the Potency entry is “inactive”.

`C=C1CC2C3CCC4=CC(=O)C=C[C@]4(C)[C@@]3(F)[C@@H](O)C[C@]2(C)[C@@]1(O)C(=O)COC(C)=O` (some centres not stated): the Potency entry was “inactive”.

With `C[C@H]1[C@@H](OC(=O)CCC(=O)O)O[C@@H]2OC3(C)CC[C@H]4[C@H](C)CC[C@@H]1[C@@]24OO3`, the Potency result was “inactive”.

Turning to `OCCO[C@@H]1[C@@H](O)[C@H](O)[C@@H](CO)O[C@@H]1O`, the Potency entry was “inactive”.

In the case of `CN[C@@H]1[C@H](O[C@H]2[C@H](O[C@H]3[C@H](O)[C@@H](O)[C@H](N=C(N)N)[C@@H](O)[C@@H]3N=C(N)N)O[C@@H](C)[C@]2(O)C=O)O[C@@H](CO)[C@H](O)[C@H]1O`, the Potency result is “inactive”.

Regarding `O=C(Cc1cccs1)N[C@@H]1C(=O)N2C(C(=O)[O-])=C(C[n+]3ccccc3)CS[C@H]12`, the Potency entry is “inactive”.

With `Clc1cc(Cl)c(OCC#CI)cc1Cl`, the Potency result was “inactive”.

Regarding `C[N@+]12CCCC[C@@H]1CCC(=C(c1cccs1)c1cccs1)C2`, the Potency entry was “inactive”.

`CC1(O)CCC(C(C)(C)O)CC1` (configuration not stated): the Potency entry is “inactive”.

For `CC#CCC(C)[C@H](O)/C=C/[C@@H]1[C@H]2c3cccc(CCCC(=O)O)c3O[C@H]2C[C@H]1O` (some centres not stated), the Potency entry is “inactive”.

In the case of `CCN(CC)CCCC(C)Nc1cc(/C=C/c2ccccc2Cl)nc2cc(Cl)ccc12` (configuration not stated), the Potency result is “inactive”.

On to `CCCCC(=O)OCC(=O)[C@]1(O)Cc2c(O)c3c(c(O)c2[C@@H](O[C@H]2C[C@H](NC(=O)C(F)(F)F)[C@H](O)[C@H](C)O2)C1)C(=O)c1c(OC)cccc1C3=O`, for which the Potency result is “inactive”.
